The results in this text go back to PubChem BioAssay.

Calls of active or inactive are those of the source. Unless noted, no rule for the calls is given here.

Assay [1] can be described thus: liver-stage malaria parasite load reduction – cell-based, known kinase inhibitor set, luminescence, hepatoma host viability (AID 624392).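 Also: infected cells incubated roughly two days before readout.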 Conditions: Plasmodium liver stage in hepatoma cells, luciferase luminescence, concentration not given here; liver cell % of control: measured here: host liver cell viability; parasite % of control: stronger effect = lower value.
Assay [2] is described as follows: altered dexamethasone sensitivity, NF-kB reporter, cell-based, luciferase, IL-1B stimulus (AID 624486).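 As to percent of negative control (+Dex): 100% = mean signal of vehicle control wells on the plate.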 Conditions: IL-1B + dexamethasone, luminescence; percent of negative control (+Dex): actives lie on both sides, concentration not given here; z-score: measured here: IL-1B alone, no Dex.
Assay [3] in a line: C. elegans survival during P. aeruginosa infection – whole organism (AID 651566).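 Also: tested at 14 µM; sign flipped so higher z means a lower ratio.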 Conditions: C. elegans killed by P. aeruginosa, survival ratio.
Assay [4] can be described thus: pro-inflammatory signaling induction in mouse macrophages – cell-based, murine, luminescence (AID 652131). Conditions: murine macrophage pro-inflammatory reporter, stronger effect = higher value.
Assay [5] addresses Cellular tumor antigen p53 (Homo sapiens) (UniProt P04637). The assay can be described thus: GFP-p53 level modulators in HPV16+ cells – imaging, known kinase inhibitor set, EGFP/DsRed ratio (AID 1053116).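 Also: cells exposed to compounds for 24 h at 37 °C before reading.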 Particulars: GFP-p53 stability, stronger effect = higher value; EGFP object count: measured here: GFP-p53 positive objects count.
Assay [6] can be described thus: inducers of IRF3 signaling, differentiated THP-1 – cell-based, PMA-stimulated THP-1, luminescence (AID 1053176). Particulars: PMA-differentiated THP-1, IRF3 reporter luminescence; stronger effect = higher value.
Assay [7] is described as follows: MELAS cybrid and Rieske KO viability enhancers – cell-based, MELAS cybrids, Rieske KO mouse fibroblasts, CellTiter-Glo, primary screen (AID 1508586;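 active = mean z-score across replicates of 1.96 or higher in either the MELAS or the Rieske mutant cell line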;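 also: z relative to plate mean and SD of compound and empty wells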). Particulars: low glucose. (In general: Cellular ATP, detected with luciferase, serves as a proxy for viable cell number.)
[8] abbreviates: MELAS cybrid survival, CellTiter-Glo 48 h, stronger effect = higher value.
[9] abbreviates: Rieske KO mouse fibroblast survival, CellTiter-Glo 72 h.

Chain of Cellular tumor antigen p53 (Homo sapiens) (P04637 whole entry, looked up): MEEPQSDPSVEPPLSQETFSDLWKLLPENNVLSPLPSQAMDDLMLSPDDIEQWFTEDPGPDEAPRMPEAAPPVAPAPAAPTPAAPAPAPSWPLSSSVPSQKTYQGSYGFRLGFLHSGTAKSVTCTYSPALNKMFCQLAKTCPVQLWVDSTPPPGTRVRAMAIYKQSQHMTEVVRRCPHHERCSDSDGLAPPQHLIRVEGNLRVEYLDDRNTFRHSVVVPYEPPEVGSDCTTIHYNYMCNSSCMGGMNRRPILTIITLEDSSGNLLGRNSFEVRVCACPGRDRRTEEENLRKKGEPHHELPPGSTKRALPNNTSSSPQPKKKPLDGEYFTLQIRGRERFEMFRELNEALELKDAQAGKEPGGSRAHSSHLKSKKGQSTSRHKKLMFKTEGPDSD

The compound `CNC(=O)c1cncc(/C=C/c2ccccc2C)c1` came in with a liver cell % of control in assay [1] of 170%. The parasite % of control in assay [1] is 27.9% (inactive). The percent of negative control (+Dex) in assay [2] is 108% (inactive). Moreover, the z-score is -0.24 in assay [2]; 0.255 (inactive) in assay [3]; 0.604 (inactive) in assay [4]; 0.836 (inactive) in assay [7] (setting [8]); -0.131 in assay [7] (setting [9]). Also, in assay [5], the EGFP object count came to 4. Further, the EGFP/DsRed ratio in assay [5] is 0.0734 (inactive). The fraction signal in assay [6] was 0.0395 (inactive).

In the case of `Cc1nnc(-c2ccc(C)c(-c3ccc(C(=O)Nc4cccc(C#N)c4)cc3)c2)o1`, in assay [1], the liver cell % of control worked out at 117%. Also, in assay [1], the parasite % of control is 154% (inactive). For the same compound, in assay [2], the percent of negative control (+Dex) is 100% (inactive). Further, the z-score was 0.575 in assay [2]; -0.18 (inactive) in assay [3]; -0.619 (inactive) in assay [4]; -0.755 (inactive) in assay [7] (setting [8]); -0.283 in assay [7] (setting [9]). Moreover, the EGFP object count in assay [5] was found to be 1.5. In assay [5], the EGFP/DsRed ratio was 0.0236 (inactive). Further, the fraction signal in assay [6] is -0.004 (inactive).

For `Nc1ncnc2occ(-c3ccc(NC(=O)Nc4cc(C(F)(F)F)cc(C(F)(F)F)c4)cc3)c12`, the liver cell % of control in assay [1] stood at 58.8%. Further, in assay [1], the parasite % of control was 11.2% (inactive). In addition, the percent of negative control (+Dex) in assay [2] is 77.5% (inactive). In addition, the z-score was -2.48 in assay [2]; -0.205 (inactive) in assay [3]; -1.51 (inactive) in assay [4]; -0.873 (inactive) in assay [7] (setting [8]); -0.237 in assay [7] (setting [9]). Also, in assay [5], the EGFP object count is 2. Also, the EGFP/DsRed ratio in assay [5] was 0.014 (inactive). The fraction signal in assay [6] was -0.006 (inactive).

The compound `COc1ccc(-c2ccncc2)cc1C(N)=O` displayed a liver cell % of control in assay [1] of 85.3%. For the same compound, in assay [1], the parasite % of control is 135% (inactive). In addition, in assay [2], the percent of negative control (+Dex) was 90% (inactive). Also, the z-score in assay [2] is -0.52; in assay [3] it was 0.46 (inactive); in assay [4] it was 0.337 (inactive); in assay [7] (setting [8]) it was -0.169 (inactive); in assay [7] (setting [9]), -0.232. For the same compound, in assay [5], the EGFP object count was determined as 4. Moreover, the EGFP/DsRed ratio in assay [5] is 0.12 (inactive). Moreover, the fraction signal in assay [6] was -0.004 (inactive).

Turning to `CN(C)C(=O)O[C@@H]1CN[C@@H](C#Cc2cc3ncnc(Nc4ccc(OCc5cccc(F)c5)c(Cl)c4)c3s2)C1`, the liver cell % of control in assay [1] turned out to be 108%. The parasite % of control in assay [1] was 112% (inactive). In addition, the percent of negative control (+Dex) in assay [2] was 87% (inactive). Besides, the z-score in assay [2] is -0.155; in assay [3], 0.705 (inactive); in assay [4], -0.722 (inactive); in assay [7] (setting [8]), 0.394 (inactive); in assay [7] (setting [9]) it was -0.329. In addition, the EGFP object count in assay [5] was 4. Also, the EGFP/DsRed ratio in assay [5] was 0.0417 (inactive). The fraction signal in assay [6] was -0.0055 (inactive).

Consider `Fc1ccc(-c2cc(C3CNNC3c3ccccn3)ccn2)cc1` (stereo not drawn), for which, in assay [1], the liver cell % of control was 162%. Also, the parasite % of control in assay [1] is 60.9% (inactive). Also, the percent of negative control (+Dex) in assay [2] was 81% (inactive). The z-score in assay [2] is -1.07; in assay [3], 0 (inactive); in assay [4], -0.015 (inactive); in assay [7] (setting [8]) it was 0.213 (inactive); in assay [7] (setting [9]), -0.249. For the same compound, the EGFP object count in assay [5] turned out to be 3. Moreover, the EGFP/DsRed ratio in assay [5] is 0.0511 (inactive). The fraction signal in assay [6] is -0.0065 (inactive).

Take `O=C1NC(=O)C(N2CCc3ccccc32)=C1c1ccc(Cl)cc1`: in assay [1], the liver cell % of control was 86.6%. Further, the parasite % of control in assay [1] was 138% (inactive). Further, in assay [2], the percent of negative control (+Dex) is 74% (inactive). Also, the z-score in assay [2] was -1.47; in assay [3] it was -1.35 (inactive); in assay [4], -0.315 (inactive); in assay [7] (setting [8]), -0.729 (inactive); in assay [7] (setting [9]), 0.357. Also, the EGFP object count in assay [5] was determined as 4. In addition, the EGFP/DsRed ratio in assay [5] is 0.106 (inactive). Further, the fraction signal in assay [6] is -0.0285 (inactive).

As to `C[C@@H](Oc1cc(-n2cnc3ccc(OCC4CCN(C)CC4)cc32)sc1C(N)=O)c1ccccc1Cl`, in assay [1], the liver cell % of control was 73.4%. Moreover, in assay [1], the parasite % of control is 117% (inactive). Besides, in assay [2], the percent of negative control (+Dex) is 104% (inactive). Besides, the z-score in assay [2] is -0.185; in assay [3], -0.885 (inactive); in assay [4], -2.53 (inactive); in assay [7] (setting [8]), -0.19 (inactive); in assay [7] (setting [9]) it was 0.83. In assay [5], the EGFP object count came to 7. Also, the EGFP/DsRed ratio in assay [5] is 0.174 (inactive). Moreover, the fraction signal in assay [6] is -0.009 (inactive).

In turn, `COc1ccc2cc(-c3c(-c4ccncc4)nc(-c4ccc(S(C)(=O)=O)cc4C)n3C)ccc2c1` displayed a liver cell % of control in assay [1] of 118%. In addition, the parasite % of control in assay [1] was 101% (inactive). In addition, in assay [2], the percent of negative control (+Dex) is 99% (inactive). In addition, the z-score in assay [2] was 0.22; in assay [3] it was 1.57 (inactive); in assay [4], -0.298 (inactive); in assay [7] (setting [8]), -0.409 (inactive); in assay [7] (setting [9]), -0.281. The EGFP object count in assay [5] was 1.5. For the same compound, in assay [5], the EGFP/DsRed ratio was 0.0486 (inactive). Further, in assay [6], the fraction signal was 0.0025 (inactive).

Compound `CC(C)c1ccc2c(N=Nc3ccc(S(N)(=O)=O)cc3)c(O)[nH]c2c1` registered a liver cell % of control in assay [1] of 93.4%. Further, the parasite % of control in assay [1] was 160% (inactive). The percent of negative control (+Dex) in assay [2] was 94% (inactive). The z-score in assay [2] was 0.03; in assay [3], 0.635 (inactive); in assay [4], -0.919 (inactive); in assay [7] (setting [8]), -0.58 (inactive); in assay [7] (setting [9]), -0.254. Besides, in assay [5], the EGFP object count came out at 4. Moreover, the EGFP/DsRed ratio in assay [5] was 0.177 (inactive). Further, in assay [6], the fraction signal is -0.0065 (inactive).

`COc1ccc(-c2nn3ncccc3c2-c2ccnc(Nc3ccc(Cl)c(C(F)(F)F)c3)n2)cc1`: the liver cell % of control in assay [1] was 101%. In addition, the parasite % of control in assay [1] is 87.8% (inactive). Besides, the percent of negative control (+Dex) in assay [2] is 98% (inactive). Further, the z-score was 0.34 in assay [2]; -1.15 (inactive) in assay [3]; -0.74 (inactive) in assay [4]; 1.48 (inactive) in assay [7] (setting [8]); -0.347 in assay [7] (setting [9]). For the same compound, the EGFP object count in assay [5] was determined as 2.5. For the same compound, the EGFP/DsRed ratio in assay [5] is 0.0806 (inactive). The fraction signal in assay [6] is -0.0025 (inactive).

Consider `CC1(C)CC(n2cnc(-c3ccc(F)cc3)c2-c2ccnc(N)n2)CC(C)(C)N1`, for which the liver cell % of control in assay [1] stood at 79.9%. In addition, the parasite % of control in assay [1] is 131% (inactive). Besides, the percent of negative control (+Dex) in assay [2] was 110% (inactive). Besides, the z-score in assay [2] is 1.77; in assay [3], 0.485 (inactive); in assay [4] it was 1.82 (inactive); in assay [7] (setting [8]) it was -0.417 (inactive); in assay [7] (setting [9]), 0.00971. Moreover, the EGFP object count in assay [5] came out at 4. For the same compound, the EGFP/DsRed ratio in assay [5] is 0.0677 (inactive). In addition, the fraction signal in assay [6] is 0.0175 (inactive).

In turn, `COc1ccc(-c2nn3ncccc3c2-c2ccnc(Nc3ccc4c(c3)OCCO4)n2)cc1` showed a liver cell % of control in assay [1] of 172%. The parasite % of control in assay [1] is 12.5% (active). In addition, in assay [2], the percent of negative control (+Dex) is 79% (inactive). In addition, the z-score in assay [2] is -1.21; in assay [3] it was 1.58 (inactive); in assay [4], -0.248 (inactive); in assay [7] (setting [8]), 0.896 (inactive); in assay [7] (setting [9]) it was 0.839. Further, the EGFP object count in assay [5] stood at 1.5. The EGFP/DsRed ratio in assay [5] was 0.0413 (inactive). Also, in assay [6], the fraction signal is 0.0025 (inactive).
